# From PubChem BioAssay AID382 (SGCOxCompounds, 2006)
# The source made the active and inactive calls. The rule behind the calls is not given here.
# Molecular target: Dual specificity protein kinase CLK1 (Homo sapiens) (UniProt P49759)
# Test: CLK1 binders by thermal stabilization, biophysical, recombinant human kinase, DSF (AID 382)
# Conditions: at 10 µM, protein 2 µM, buffer 10 mM HEPES, pH 7.5, NaCl 150 mM, stronger effect = higher value
# Sequence of Dual specificity protein kinase CLK1 (Homo sapiens) (P49759 whole entry, looked up): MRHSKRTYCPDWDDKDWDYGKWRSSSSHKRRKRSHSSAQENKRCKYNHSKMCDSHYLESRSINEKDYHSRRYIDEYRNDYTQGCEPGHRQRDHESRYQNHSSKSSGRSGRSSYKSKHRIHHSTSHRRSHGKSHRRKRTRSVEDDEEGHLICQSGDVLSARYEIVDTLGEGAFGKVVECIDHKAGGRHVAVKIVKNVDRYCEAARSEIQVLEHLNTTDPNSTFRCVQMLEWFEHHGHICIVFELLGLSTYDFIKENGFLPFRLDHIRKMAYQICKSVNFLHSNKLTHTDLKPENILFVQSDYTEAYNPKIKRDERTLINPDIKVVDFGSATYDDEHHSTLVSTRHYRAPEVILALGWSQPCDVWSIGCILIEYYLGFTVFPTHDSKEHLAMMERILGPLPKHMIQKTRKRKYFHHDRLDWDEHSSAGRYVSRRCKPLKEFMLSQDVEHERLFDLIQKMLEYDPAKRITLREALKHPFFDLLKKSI
row,SMILES,Tm shift
1,Clc1ccc(-c2cnn3ccc(NCc4cccnc4)nc23)cc1,4.33 Celsius (active)
2,c1ccc(-c2cnc3ccc(NCc4cccs4)nn23)cc1,3.23 Celsius (active)
3,Nc1ncc(-c2ccncc2)nc1NC1CCCCC1,3.7 Celsius (active)
4,Clc1cccc(Nc2ccn3ncc(-c4ccsc4)c3n2)c1,3.45 Celsius (active)
5,c1csc(-c2cnc3ccc(NCC4CC4)nn23)c1,3.52 Celsius (active)

# Same assay, conditions: at 10 µM, protein 2 µM, buffer 10 mM HEPES, pH 7.5, NaCl 150 mM, with 50 µM L-Arg/L-Glu (1:1), stronger effect = higher value
row,SMILES,Tm shift
1,NC1=N/C(=C2\CCNC(=O)c3[nH]ccc32)C(=O)N1,6 Celsius (active)
2,CCC(CO)Nc1ccc2ncc(-c3cccc(OC(F)(F)F)c3)n2n1 (centres undefined),5.3 Celsius (active)
3,O=c1[nH]c(O)c2c1c1c3ccccc3nc1n1cncc21,4.5 Celsius (active)
4,Clc1ccc(-c2cnc3ccc(NC4CCOCC4)nn23)cc1,5.7 Celsius (active)
5,CC(=O)c1cccc(-c2cnc3ccc(N[C@H](CO)C(C)C)nn23)c1,6.7 Celsius (active)
6,Oc1cccc(-c2cnc3ccc(NC4CCOCC4)nn23)c1,5.1 Celsius (active)
7,N#Cc1ccc(-c2cnc3ccc(NC4CCOCC4)nn23)cc1,7.2 Celsius (active)
8,N#CCCc1ccc2c(c1)-c1[nH]c3ccc(-n4oo4)cc3c1CC(=O)N2,3.1 Celsius (active)
9,CCC(CO)Nc1ccc2ncc(-c3ccc(OC)nc3)n2n1 (centres undefined),4.5 Celsius (active)
10,O=C(c1ccc(Nc2nccc(-c3cc4ccccc4s3)n2)cc1)N1CCC(N2CCCC2)CC1,6.1 Celsius (active)
11,Nc1ccc(-c2cnc3ccc(NC4CCOCC4)nn23)cc1,4.8 Celsius (active)

# Same assay, conditions: at 10 µM, protein 2 µM, buffer 10 mM HEPES, pH 7.5, NaCl 150 mM, with 50 mM Arg/Glu, stronger effect = higher value
row,SMILES,Tm shift
1,CN(C)CCCn1cc(C2=C(c3c[nH]c4ccccc34)C(=O)NC2=O)c2ccccc21,4.4 Celsius (active)
2,NC1=N/C(=C2/CCNC(=O)c3[nH]c(Br)cc32)C(=O)N1,4.4 Celsius (active)
3,Nc1ncnc2c1c(I)cn2[C@@H]1O[C@H](CO)C(O)C1O (some centres undefined),5.2 Celsius (active)
4,CC(C)n1cnc2c(Nc3cccc(Cl)c3)nc(NCCO)nc21,4.6 Celsius (active)

# Same assay, conditions: measured here: replicate experiment 2, at 10 µM, run 2, protein 2 µM, buffer 10 mM HEPES, NaCl 150 mM, stronger effect = higher value
row,SMILES,Tm shift [Celsius]
1,COC(=O)c1cnc2oc3ccc(O)cc3c2c1-c1ccccc1,3.9
2,O=c1c(O)c(-c2ccc(O)c(O)c2)oc2cc(O)cc(O)c12,6
3,CC1N=C2SC=CN2C(=O)C1CCN1CCC(=C(c2ccccc2)c2ccc(F)cc2)CC1 (centres undefined),3.6
4,O=C1c2ccccc2-c2n[nH]c3cccc1c23,3.2
